The list is not random: actives were taken first. Their share in the collection is about 7.7%.
HCMV inh: qHTS Assay for inhibitors of the human cytomegalovirus (HCMV); HFF cells, HCMV-luciferase reporter, 72 h; hits give low values; activity change, negative = inhibition, % at 57.5 µM; actives 4.5% (n = 410,000); AID 1259415, 2018; in the data active = activity change below about -60%; inconclusive = no clear call, values can overlap the other calls; inactive = above about -39%
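Inhibition of viral replication was scored as loss of reporter luminescence in HFFs infected with HCMV-luciferase (MOI 1 PFU/cell) for 72 h; compounds tested at 2 doses, normalized to buffer and Salinomycin controls.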
FMDV inh: High Throughput Screening for Foot and Mouth Disease Virus Antivirals | FMDV antiviral cell-based qHTS | Potency, µM (series often up to 57.9 µM), inactives show top-dose activity change, negative = inhibition, usual class: inhibitors | actives 1.2% (n = 410,000) | AID 1159524, 2015; calls by dose curve; tested in HEK293T cells; also: read-out not given here; potency is read from the fitted curve at half-maximal effect; nearly all actives have a fitted effect of over 45% in size
Sm TGR block: qHTS Assay for the Inhibitors of Schistosoma Mansoni Peroxiredoxins. actives 3% (n = 360,000). purified TGR, DTNB reduction, TNB absorbance 405 nm. Schistosoma mansoni thioredoxin glutathione reductase (TGR), Q962Y6. AID 485364, 2010. Potency, µM (highest dose often 114 µM), for inactives: at the top dose activity change, negative = inhibition, hits mostly inhibitors; also: potency is read from the fitted curve at half-maximal effect; nearly all actives have a fitted effect of over 60% in size
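Kinetic colorimetric format: TGR-catalysed, NADPH-driven DTNB reduction monitored via TNB absorbance. Enzyme dispensed at 20 nM; compound exposure 15 min at room temperature before reaction start.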
Giardia FBPA inh: qHTS Assay for Inhibitors of Fructose-1,6-bisphosphate Aldolase from Giardia Lamblia | A8B2U2 | purified Giardia FBPA | Potency, µM (series often up to 59.6 µM), for inactives: at the highest dose activity, negative = inhibition, most hits filed as inhibitors | actives 0.71% (n = 290,000); also: potency is read from the fitted curve at half-maximal effect; nearly all actives have a fitted effect of over 55% in size
Target sequence (A8B2U2 whole entry, looked up): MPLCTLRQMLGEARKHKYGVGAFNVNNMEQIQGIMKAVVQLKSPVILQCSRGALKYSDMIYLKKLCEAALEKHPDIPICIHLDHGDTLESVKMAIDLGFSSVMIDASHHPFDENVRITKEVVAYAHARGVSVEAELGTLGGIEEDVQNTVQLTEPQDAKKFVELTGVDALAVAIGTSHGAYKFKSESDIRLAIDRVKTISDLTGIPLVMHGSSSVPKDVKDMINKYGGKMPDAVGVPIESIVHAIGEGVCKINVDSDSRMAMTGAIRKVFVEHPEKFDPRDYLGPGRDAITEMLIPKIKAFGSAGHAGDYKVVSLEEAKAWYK
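Giardia FBPA (40 nM reagent) was preincubated 10 min at RT with compound (up to 57.5 uM final), then substrate plus GAPDH/TPI/NAD/arsenate coupling system with diaphorase/resazurin was added; resorufin fluorescence (525/598 nm) was read after 20 min.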
RE007 growth inh: qHTS Assay for Inhibitors of the HIV-1 protein Vpr; Potency, µM (highest dose often 92.2 µM), for inactives: top-dose activity change, negative = less growth, hits mostly inhibitors; S. pombe RE007 Vpr strain, BacTiter-Glo ATP luminescence, 24 h; AID 651644, 2012; actives 0.21% (n = 360,000); active = well fitted falling curve with a large enough effect; inconclusive = small, poorly fitted or top-dose-only effect; inactive = no such curve, though single readings can be large or run the other way; also: potency is read from the fitted curve at half-maximal effect; nearly all actives have a fitted effect of over 50% in size
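Fission yeast RE007 carrying one integrated HIV-1 vpr copy, seeded at OD 0.01 in PMG+AL medium with 23 nL pinned compound. Grown 24 h at 30 degrees; viability read by BacTiter-Glo luminescence after 5 min.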
Tb PYK inh: qHTS of Trypanosoma Brucei Inhibitors; AID 624173, 2012; Potency, µM (highest dose often 76.8 µM), for inactives: at the highest dose activity, negative = inhibition, usual class: inhibitors; actives 0.12% (n = 410,000); TbPYK enzyme, Kinase-Glo Plus ATP luminescence, 45 min; pyruvate kinase (Trypanosoma brucei), Q57TT1; also: potency is read from the fitted curve at half-maximal effect; nearly all actives have a fitted effect of over 50% in size
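Assay buffer: 50 mM TEA pH 7.2, 100 mM KCl, 10 mM MgCl2, 0.05% BSA, 0.01% Tween-20. Pyruvate kinase from T. brucei plus substrate met compound, then ADP (130 uM final). Luminescence was read post 45 min RT.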
Active calls of the source: *. Unless noted, calls follow the shape of the dose curve; as a rule, active = well fitted curve in the direction sought with a large enough effect; inconclusive = small, poorly fitted or top-dose-only effect, or another doubt; inactive = no such curve, though single readings can be large; an effect the other way counts as inactive or inconclusive. % is scaled to controls: 0 for no effect and ±100 for the full control effect.

`Cc1nn(-c2ccccc2)c(C)c1CC(=O)NCC1Cc2cc(-c3cncnc3)ccc2O1` (centres undefined) gave FMDV inh -11%.
For COc1ccc(Cl)cc1NC(=O)Cn1c(=O)n(CCCC(=O)NCCc2ccc(OC)c(OC)c2)c(=O)c2ccccc21 the results were HCMV inh -80*, FMDV inh -26%, Sm TGR block -2% and Tb PYK inh -2%.
CC(=O)[C@]1(O)Cc2c(O)c3c(c(O)c2[C@@H](O[C@H]2C[C@H](N)[C@H](O)[C@H](C)O2)C1)C(=O)c1c(O)cccc1C3=O was read as Giardia FBPA inh inconclusive and Tb PYK inh -6%.
`COc1cccc(-n2cc(C(=O)Nc3ccccc3C(N)=O)c3ccccc3c2=O)c1` gave HCMV inh -80*, FMDV inh -24%, Sm TGR block 4% and Tb PYK inh 0%.
For O=C(C=Cc1ccccc1)c1cc(Br)ccc1O the results were HCMV inh -22, FMDV inh inconclusive, RE007 growth inh -23% and Tb PYK inh 1%.
Screening CC12CN3CC(C)(CN(C1)C3c1ccc3ccccc3c1O)C2=O (centres undefined) returned HCMV inh -23, FMDV inh -24%, Sm TGR block -5%, Giardia FBPA inh 13µM*, RE007 growth inh -11% and Tb PYK inh -2%.
Screening CCCCC#Cc1ccccc1CC(=O)Nc1ccccc1 returned HCMV inh -4, FMDV inh 8%, Sm TGR block -6%, Giardia FBPA inh -6%, RE007 growth inh -4% and Tb PYK inh 1%.
`CCOc1cccc(N2C(=O)CC(NNC(=O)c3ccc(Br)o3)C2=O)c1` (centres undefined) gave HCMV inh -5, FMDV inh -8%, Sm TGR block 25µM*, Giardia FBPA inh 2%, RE007 growth inh -5% and Tb PYK inh 1%.
`CCOC(=O)c1cccn1C1C(=O)N(Cc2ccc3c(C)cc(=O)oc3c2)c2ccc(Cl)cc21` (centres undefined) gave HCMV inh -13.
Screening Cc1ccc(Nc2nc(NCc3cccs3)nc3ccsc23)c(C)c1 returned HCMV inh inconclusive, FMDV inh inconclusive, RE007 growth inh -22% and Tb PYK inh -13%.
Cc1ccc2nc(NCc3ccccc3Cl)c3nnnn3c2c1 was read as HCMV inh -2, FMDV inh -11%, Sm TGR block 1% and Tb PYK inh 1%.
`O=C(NC1CC(=O)N(c2ccccc2)C1)c1ccc(S(=O)(=O)N2CCCC2)cc1` (centres undefined) gave HCMV inh inconclusive, FMDV inh -23%, Sm TGR block 5% and Tb PYK inh -7%.
Nc1sccc1C(=O)c1ccccc1 was read as HCMV inh -37, FMDV inh -2%, Sm TGR block 20µM*, Giardia FBPA inh -22%, RE007 growth inh -16% and Tb PYK inh -2%.
`CCCc1cc(=O)oc2c(CN3CCN(C)CC3)c(O)c(Cl)cc12` gave HCMV inh 14, FMDV inh -5%, Sm TGR block inconclusive, Giardia FBPA inh -7%, RE007 growth inh -1% and Tb PYK inh -1%.
